Screens deposited in PubChem BioAssay by National Center for Advancing Translational Sciences (NCATS).
Only some compounds are listed: those with a hit (about 9.4% of all), similar ones and a draw of the others.
ELG1 repair inh: ELG1-dependent DNA repair inhibition; 330,000 tested, 2.3% active; AID 504467; HEK293T ELG1-luciferase reporter, luminescence, 16 h; DNA damage induced by 5-fluorouridine; Potency, µM (top dose mostly 46.1 µM), most hits filed as inhibitors; note: nearly all actives have a fitted effect of over 55% in size
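Overnight (16 hr) co-exposure of 2,000 cells/well to 5-fluorouridine and compound at 37 °C preceded detection. Luciferase was quantified via ONE-Glo luminescence; loss of signal denotes inhibition.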
SMN2 splice enh: increases expression of the SMN2 splice variant; HEK293 SMN2-luciferase splicing reporter, luminescence, 30-36 h; Potency, µM (series often up to 46.1 µM), most hits filed as activators; 210,000 tested, 2.8% active; AID 1458; note: nearly all actives have a fitted effect of over 55% in size
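HEK293 cells carry an SMN2 […]–luciferase reporter in which exon 7 inclusion puts luciferase in frame. Cells were plated 10-12 h before compound addition, then incubated 30-36 h at 37C. ONE-Glo luminescence was read; sodium butyrate at 4.5 mM final served as control.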
Rab9 prom act: activators of Rab9 promoter; Huh7 Rab9 promoter-luciferase reporter, luminescence, 24 h; Potency, µM (titrated, usually from 9.22 µM), most hits filed as activators; 320,000 tested, 2.8% active; AID 485297; note: nearly all actives have a fitted effect of over 60% in size
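Huh7 cells stably carrying a Rab9 promoter-luciferase reporter, 1500 cells per well in OP-MEM I with 10% FBS, treated with compound 24 hours at 37C. Luciferase activity read by luminescence after 10 minutes with Amplite reagent.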
NPC1 prom act: activates the NPC1 promoter | 320,000 tested, 2.4% active | Huh7 NPC1 promoter luciferase reporter, 24 h | Potency, µM (series often up to 9.22 µM), hits mostly activators | AID 485313; note: nearly all actives have a fitted effect of over 60% in size
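Luminescence read-out of NPC1 promoter-driven luciferase in stably transfected Huh7 cells; compounds delivered in DMSO and left 24 h at 37C, 5% CO2, qHTS titration format.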
ELG1 genotox: inducers of genotoxicity in HEK293T ELG1-luciferase cells. HEK293T ELG1-luciferase reporter, luminescence, 16 h. Potency, µM (series often up to 46 µM), actives largely listed as activators. 330,000 tested, 1.3% active; note: nearly all actives have a fitted effect of over 60% in size
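Genotoxicity was scored as increased ELG1-luciferase reporter signal, measured by ONE-Glo luminescence (30 min, room temperature). Compound or vehicle exposure of the HEK293T reporter cells lasted 16 hr at 37°C.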
FLuc modulator: inhibits or activates purified firefly luciferase, miR-21 counter-screen. P08659. Potency, µM (top dose mostly 57.5 µM), most hits filed as inhibitors. purified FLuc, Km substrates, luminescence inhibition. AID 588342. 360,000 tested, 6.9% active; note: nearly all actives have a fitted effect of over 55% in size
Target sequence (P08659 whole entry, looked up): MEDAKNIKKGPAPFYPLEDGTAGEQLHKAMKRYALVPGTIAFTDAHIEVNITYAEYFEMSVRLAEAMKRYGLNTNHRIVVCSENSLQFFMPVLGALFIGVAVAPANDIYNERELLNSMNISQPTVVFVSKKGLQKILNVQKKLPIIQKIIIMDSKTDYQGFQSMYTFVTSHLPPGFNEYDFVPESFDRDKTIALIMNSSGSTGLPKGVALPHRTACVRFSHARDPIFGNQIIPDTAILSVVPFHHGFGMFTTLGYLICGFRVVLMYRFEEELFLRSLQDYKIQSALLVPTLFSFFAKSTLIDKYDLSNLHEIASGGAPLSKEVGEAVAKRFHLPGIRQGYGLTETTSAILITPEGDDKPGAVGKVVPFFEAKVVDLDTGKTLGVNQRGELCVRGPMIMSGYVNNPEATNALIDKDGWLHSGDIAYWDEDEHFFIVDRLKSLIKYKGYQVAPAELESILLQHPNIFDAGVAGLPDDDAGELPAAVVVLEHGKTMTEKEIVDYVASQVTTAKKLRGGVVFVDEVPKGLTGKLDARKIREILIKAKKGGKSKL
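Purified P. pyralis luciferase (10nM final) with 10uM D-luciferin and 10uM ATP (Km levels) in 50mM Tris acetate pH 7.5, 10mM Mg acetate, 0.01% Tween-20, 0.05% BSA; qHTS 6-point titration, ~60 µM downward; luminescence read.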
Numbers stand for hits; . = inactive; ? = inconclusive; / = no result shown; [ ] = remark or other dose. Calls come from the whole dose curve; as a rule, active = well fitted curve in the direction sought with a large enough effect; inconclusive = small, poorly fitted or top-dose-only effect, or another doubt; inactive = no such curve, though single readings can be large; an effect the other way counts as inactive or inconclusive.

SMILES	ELG1 repair inh	SMN2 splice enh	Rab9 prom act	NPC1 prom act	ELG1 genotox	FLuc modulator
COc1ccc(C(=O)c2ccc(Cl)cc2)cc1	?	.	.	.	21µM	?
Cc1ccccc1CN1CCN(CC(=O)NCc2ccccc2Cl)C1=O	/	/	/	/	/	.
Cn1cccc1C(=O)NC(=O)COC(=O)C12CC3CC(CC(O)(C3)C1)C2	?	.	.	.	9.2µM	6µM
CN(C)c1ccc(C(=O)n2nnc3ccccc32)cc1	?	.	.	.	?	0.135µM
CC(C)Oc1ccc(-c2nc(NCC3CCCO3)c3ccccc3n2)cc1 (stereo unspecified)	?	/	.	.	.	9.5µM
Cc1ccsc1/C=N/Nc1ncnc2nc[nH]c12	?	11.2µM	3.55µM	2.51µM	14.6µM	19µM
O=C(Cn1c(=O)n(Cc2ccco2)c(=O)c2sc3ccccc3c21)Nc1ccc(F)cc1F	/	.	/	/	/	.
CCC(=O)C1CCCN(C(=O)CCc2nnc(-c3ccc4c(c3)OCO4)o2)C1 (stereo unspecified)	?	/	?	.	?	?
CCN(CC)C(=O)COc1c(-c2ccco2)oc2ccccc2c1=O	?	/	.	.	.	.
Cc1ccc([N+](=O)[O-])cc1S(=O)(=O)Nc1cccc(-c2ccc(N3CCOCC3)nn2)c1	?	/	?	.	9.2µM	3µM
CC(=O)c1c(C)nc(Nc2nc3ccccc3s2)nc1C	?	/	?	?	?	0.76µM
Cc1cc(C(=O)Cn2ncc(Cl)c(Cl)c2=O)c(C)n1CC(F)(F)F	?	?	.	.	.	15µM
CCOC(=O)c1c(SC)[nH]c2c(Cl)cccc2c1=O	.	/	.	.	.	.
CNc1nc(-c2ccc3c(c2)CCN3C(=O)CC(C)(C)C)c(C)s1	.	/	.	.	.	.
COc1ccc(C(=O)Nc2nnc(SCc3cc(=O)c4cccc(F)c4[nH]3)s2)cc1	/	/	/	/	/	21µM
COc1ccc(-c2cc(C(=O)Nc3cc(Cl)ccc3OC)no2)cc1	.	/	.	.	.	.
O=C(NCc1csc(-c2ccccc2)n1)c1cc(F)cc2c1OCOC2	?	/	?	?	.	19µM
Cc1nc2ccccc2c2c(N)c3ccccc3n12	26µM	.	.	.	.	?
COc1ccc2nc(N/C(N)=N/C(=S)Nc3c(C)cccc3C)nc(C)c2c1	.	.	.	.	.	.
Cc1nc(N2CCN(c3ccccn3)CC2)c2c(C)c(C(=O)Nc3ccccc3F)sc2n1	9.2µM	.	.	.	.	.
CCN1CCN(Cc2c(O)ccc3c2O/C(=C\c2ccccc2)C3=O)CC1	.	.	.	.	.	.
Clc1cccc(-c2nc(NCc3cccnc3)c3ccccc3n2)c1	7.3µM	.	.	.	.	.
CCCC[C@]12Cc3ccccc3[C@H](O1)C1=C(O2)C(=O)c2ccccc2C1=O	/	/	.[1.84 µM]	.[1.84 µM]	/	.[11.5 µM]
CCCCCCc1ccc(-c2ccc(C#N)cc2)cc1	/	.	/	/	/	/
O=C(COc1ccc(Cl)cc1Br)Nc1cccc(S(=O)(=O)N2CCCC2)c1	.	/	.	.	.	2.7µM
SMILES	ELG1 repair inh	SMN2 splice enh	Rab9 prom act	NPC1 prom act	ELG1 genotox	FLuc modulator
Cc1c(/C=C/C(=O)c2ccccc2O)cnn1C	?	16µM	2.5µM	3.5µM	?	1.3µM
CCOc1ccc(S(=O)(=O)NCC(c2ccco2)S(=O)(=O)c2ccc(C)cc2)cc1 (stereo unspecified)	/	/	/	/	/	.
COc1ccc(CCNc2ncnc3c2nnn3C)cc1OC	/	/	/	/	/	.
COc1ccccc1N1C(=O)S/C(=C\c2cc(C)n(C)c2C)C1=O	?	14µM	2.5µM	3.5µM	?	12µM
Cc1ccc(NC(=S)NNC(=O)Nc2ccccc2)cc1	?	13µM	3.2µM	?	?	2.4µM
Cn1c(CSc2nc3ccccc3s2)n[nH]c1=S	?	.	.	.	.	.
Cc1cc(C(=O)CSc2nncn2C)c(C)n1-c1ccccc1	?	11µM	0.45µM	2µM	.	8.5µM
O=C(CN1C(=O)C2(SCC(=O)N2c2cccc(Cl)c2)c2ccccc21)NC1CCCCC1 (stereo unspecified)	/	/	/	/	/	.
Cc1ccc(C)c(-c2cc(C(=O)N/N=C/c3cccnc3)c3ccccc3n2)c1	.	/	.	.	.	?
CCC1CN(C(=O)N2CCC(C(=O)N3CCN(c4cc(C)ccc4C)CC3)CC2)c2ccccc2O1 (stereo unspecified)	/	/	/	/	/	1.9µM
COc1ccc(C2CC(c3ccccc3)=NN2C(=O)c2cccs2)cc1 (stereo unspecified)	?	/	?	.	.	17µM
C[C@@]12CC[C@@H]3c4ccc(O)cc4CC[C@H]3[C@H]1C[C@@H](O)[C@H]2O	/	.	/	/	/	/
O=C(OCC(=O)N1CCOCC1)c1ccccc1O	?	/	4µM	?	?	24µM
COc1ccc(Cl)c2c1[nH]c1nc(SCc3cccnc3)nnc12	.	.	.	.	.	.
COc1cc(CN(C(=O)c2oc3ccccc3c2C)C2CCS(=O)(=O)C2)cc(OC)c1OC (stereo unspecified)	/	.	/	/	/	.
